Results from PubChem BioAssay AID720511 (Broad Institute, 2013).
The whole screen tested about 350,000 compounds, of which about 1,300 (0.37%) were called active. The sample holds actives, similar compounds and a random draw of the others, so the mix is not that of the screen.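 The calls were made as follows: active = mean added fluorescence quench of at least 8% versus neutral control, with both replicates also reaching 8%; inconclusive = only one of the mean or replicate conditions met; inactive = mean below 8% and not both replicates reaching 8%.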

test: F508del CFTR correction, initial screen, CFBE line, single point (AID 720511); settings: CFBE cells, YFP halide quenching, at 7.58 µM, active compounds read high, % fluorescence drop versus neutral controls, stimulated with forskolin plus potentiator P3;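 also: cells transiently co-express mutant CFTR-F508del with the halide-sensitive YFP; corrector assay measuring rescue of mutant channel to the surface after 24 h compound exposure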

Activity (quench increase), inactive:
C=CCNc1nc(Nc2ccc(Cl)cc2)nc(OC)n1 1.27%, Cc1ccc(S(=O)(=O)Nc2cccc3c2O[C@@H](CN(C)S(=O)(=O)c2ccc(C)cc2)[C@H](C)CN([C@@H](C)CO)C3=O)cc1 -1.75%, O=C1CN(S(=O)(=O)Cc2ccccc2)C[C@@H]2[C@@H](c3ccc(C#Cc4ccccc4)cc3)[C@@H](CO)N12 7.93%, CC(=O)NC[C@H]1[C@@H](c2ccc(C#CC(C)C)cc2)[C@@H](CO)N1Cc1ccccn1 -0.601%, O=C(NCC[C@H]1CC[C@H](NC(=O)C2CC2)[C@@H](CO)O1)c1ccc(F)cc1 1.43%, CO[C@@H]1CC[C@@H]2CCOc3c(C#N)cccc3C(=O)N(C)C[C@H](C)C(=O)N(C)C[C@H]1O2 1.86%, Cc1ccc(S(=O)(=O)Nc2ccc3c(c2)C(=O)N([C@@H](C)CO)C[C@@H](C)[C@H](CN(C)C(=O)NC(C)C)OCCCC[C@H](C)O3)cc1 -0.752%, O=C(C1CCOCC1)N1CC(=O)N2[C@H](CO)[C@@H](c3ccc(C#CC4CCCC4)cc3)[C@H]2C1 -0.867%, C[C@H]1CN([C@@H](C)CO)C(=O)c2cccc(NS(=O)(=O)c3cccs3)c2O[C@H]1CN(C)Cc1ccc(C(=O)Nc2ccccc2N)cc1 0.531%, CN1C(=O)c2cc(NC(=O)Nc3ccccc3Cl)ccc2OC[C@H]2O[C@@H](CC(=O)O)CC[C@H]21 2.42%, CCCC(=O)Nc1ccc2c(c1)C(=O)N(C)C[C@@H](OC)[C@H](C)CN(C(C)=O)[C@H](C)CO2 -1.19%, C[C@@H]1CCCCO[C@H](CN(C)C(=O)CCC(F)(F)F)[C@@H](C)CN([C@@H](C)CO)C(=O)c2cc(NC(=O)c3ccncc3)ccc2O1 2%, O=C1c2cccc3c([N+](=O)[O-])ccc(c23)C(=O)N1CC1CCCO1 (configuration not stated) 0.491%, Cc1ccc(NC(=O)CN(C)CC(=O)Nc2cccc(F)c2)cc1[N+](=O)[O-] 1.68%, C[C@@H]1CN([C@H](C)CO)C(=O)Cc2cc(NC(=O)Nc3ccccc3)ccc2O[C@H]1CN(C)Cc1ccc(Cl)c(Cl)c1 -0.242%, COc1ccc(-c2cc(C(=O)N/N=C/c3cccnc3)c3ccccc3n2)c(OC)c1 -13%, N#C[C@@H]1[C@@H](c2ccccc2)[C@H](CO)N1C(=O)c1cc(Cl)cc(Cl)c1 -2.95%, Cc1ccc(S(=O)(=O)N(C)C[C@H]2OCCCC[C@@H](C)Oc3ccc(NC(=O)NC4CCCCC4)cc3C(=O)N([C@H](C)CO)C[C@@H]2C)cc1 0.861%, C[C@H](CO)N1C[C@H](C)[C@@H](CN(C)C(=O)C2CC2)Oc2ncc(-c3cccc(C#N)c3)cc2C1=O 0.111%, CCOc1ccc(NC(=O)c2ccc(NC(=O)COC(=O)c3ccc(NC(=O)CC#N)cc3)cc2)cc1 -1.21%, CCCn1nc(C(=O)Nc2ccc3nc(C)sc3c2)c2ccccc2c1=O -0.539%, CCS(=O)(=O)Nc1ccc2c(c1)C(=O)N(C)[C@H]1CC[C@@H](CC(=O)Nc3ccccc3)O[C@H]1CO2 -3.46%, CCC1CCC2(CC1)NC(=O)N(CC(=O)Nc1ccc(OC)cc1)C2=O (configuration not stated) 4.71%, C/C=C/c1ccc([C@H]2[C@@H](CNC(C)C)N(c3nc(CC)cs3)[C@H]2CO)cc1 2.62%, COc1ccccc1-n1c(CNC(=O)c2ccccc2)nnc1SCC(=O)Nc1nnc(C)s1 2.1%, CCOC(=O)c1c(NC(=O)C2CC=CCC2C(=O)O)sc(C)c1CC (configuration not stated) 0.585%, CCC(=O)N1C[C@@H](C)[C@@H](OC)CN(C)C(=O)c2ccc(NC(=O)Nc3ccccc3)cc2OC[C@H]1C -0.0305%, O=S(=O)(NCc1ccc(Cl)cc1Cl)c1cccs1 0.403%, CCCNC(=O)N1CC2(CN(C(=O)c3cnccn3)C2)c2c([nH]c3cc(OC)ccc23)[C@@H]1CO -0.147%, Cc1cccc(S(=O)(=O)N2C[C@@H]3[C@H](c4ccccc42)[C@H](CO)N3CC2CCOCC2)c1 -1%, COc1ccc2c3c(n(C)c2c1)[C@H](CO)N(S(=O)(=O)c1ccc(C)cc1)CC31CN(C(=O)c2ccccn2)C1 1.98%, CCC(=O)N(C)C[C@H]1Oc2cc(C#CC3CC3)ccc2S(=O)(=O)N([C@@H](C)CO)C[C@@H]1C -0.535%, COc1cccc(S(=O)(=O)N[C@H]2C=C[C@@H](CC(=O)NCc3ccc(F)cc3)O[C@@H]2CO)c1 -1.9%, NC(=O)c1ncn([C@@H]2O[C@H](C(=O)O)[C@@H](O)[C@H]2O)n1 2.03%, C[C@@H]1CN([C@H](C)CO)C(=O)c2cccc(NC(=O)Nc3cccc4ccccc34)c2O[C@@H]1CN(C)C(=O)Nc1ccc(F)cc1 1.61%, CCOc1c2ccc(C(=O)NCc3ccc(OC(F)(F)F)cc3)cc2nn1C 0.909%, CN(CC(=O)Nc1ccccc1Cl)C(=O)COc1cccc2c1OC(C)(C)C2 -5.27%, COCC(=O)N1CC[C@H]2[C@H](CO)Nc3ccc(-c4ccc(C(=O)N(C)C)cc4)cc3[C@H]21 -0.359%, COc1ccc(C(=O)N/N=C(\C)CC(=O)Nc2ccc(Cl)cn2)cc1 0.068%, CCOc1ccccc1CNS(=O)(=O)c1cc(-c2cc(C)no2)ccc1C -0.998%

Activity (quench increase), active:
Clc1ccc(Nc2ccc3ccccc3n2)cc1 9.55%, Cc1cc(C)c(/C=C2\C(=O)Nc3ccccc32)[nH]1 10.3%, COc1cc(OC)c2c(-c3cccc(-c4cccc(N)c4)c3)cc(=O)oc2c1 8.2%, CCN(CC)c1ccc(/C=N/NC(=O)c2cnccn2)c(O)c1 19.1%, O=C1CN(S(=O)(=O)Cc2ccccc2)C[C@@H]2[C@@H](c3ccc(C#Cc4cccc(F)c4)cc3)[C@@H](CO)N12 9.07%, CC(C)Cc1ccc(-c2cc3nc(NCc4cccc(Cl)c4)ccn3n2)cc1 8.67%, O=C(c1[nH]ncc1-c1ccc(Cl)cc1)C1CO1 (configuration not stated) 9.82%, COc1ccc2[nH]c3c(C)c4cc[n+](C)cc4c(C)c3c2c1 12.8%, CC1(C(=O)NCc2ccco2)Cc2c(-c3ccc4c(c3)OCO4)ccnc2O1 (configuration not stated) 8.09%, C[C@H](CO)N1C[C@H](C)[C@@H](CN(C)Cc2ccc(Cl)c(Cl)c2)Oc2ccc(NC(=O)Nc3ccc(C(F)(F)F)cc3)cc2CC1=O 12.6%, COc1cccc(-c2cnc3c(NC(C)=O)cc(-c4cc(F)ccc4OC)cn23)c1 9.31%, Cc1ccc(CN(C)CC(=O)Nc2cccc([N+](=O)[O-])c2)o1 10.1%
